# From PubChem BioAssay (NCI)
# The panel holds about 83,000 compounds, 20% with a hit somewhere; the sample as a whole holds those more often.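 Results are percent growth after 48 hours of single-concentration exposure. 100 means growth as in untreated cells, lower positive values show inhibition; negative values down to -100 show cell death.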 Unmarked numbers belong to inactive results. The source made the active and inactive calls. The calls were made as follows: active = growth percent below 10; inactive = the rest.
# Experiments:
# Assay in all cases: NCI-60 one-dose screen, 48 h (100 = growth as untreated, 0 = no growth, -100 = all killed)
# Conditions in all cases: 10 µM unless noted
# SK-MEL-2 melanoma = tested on: SK-MEL-2 melanoma
# EKVX NSCLC = tested on: EKVX NSCLC
# SN12C renal = tested on: SN12C renal
# UO-31 renal = tested on: UO-31 renal
# TK-10 renal = tested on: TK-10 renal
# ACHN renal = tested on: ACHN renal
# CAKI-1 renal = tested on: CAKI-1 renal
# A498 renal = tested on: A498 renal
# CCRF-CEM leukemia = tested on: CCRF-CEM leukemia
# MOLT-4 leukemia = tested on: MOLT-4 leukemia
Compound,growth (SK-MEL-2 melanoma),growth (EKVX NSCLC),growth (SN12C renal),growth (UO-31 renal),growth (TK-10 renal),growth (ACHN renal),growth (CAKI-1 renal),growth (A498 renal),growth (CCRF-CEM leukemia),growth (MOLT-4 leukemia)
OCC(Nc1ncnc2ccc(-c3cnc4cnccn34)cc12)c1ccccc1 (configuration not stated),45%,52.3%,80.7%,36.6%,40%,43.3%,41.7%,76.4%,80.5%,76.1%
CCc1cc2c(cc1Cl)nc1c(=O)[nH]c(=O)nc-1n2CCOCC(C)C,80.1%,68.1%,57.4%,57.1%,176%,60%,67.7%,76.4%,–,64.1%
O=C1[C@@H]2Cc3c([nH]c4ccccc34)[C@@H](c3ccc(Cl)cc3)N2C(=O)CN1C1CCN(Cc2ccccc2)CC1,92.7%,54.6%,55%,30.5%,78.9%,51.4%,26.2%,76.1%,–,13.5%
Cc1ccc2c(n1)C(=O)C(Cl)=C(Nc1ccc(C)c(C)c1)C2=O,40%,52.6%,0.141% (active),44%,140%,57%,90%,71.8%,30.8%,60.1%
COC(=O)CNC(=O)c1cccc(-c2cc(=O)c3c(OC)c(OC)c(OC)cc3o2)c1,105%,102%,104%,86.1%,109%,98.9%,102%,90.8%,91.3%,99.5%
CCc1cc2c(cc1Cl)nc1c(=O)[nH]c(=O)nc-1n2CCOCC(C)(C)C,96.6%,71.2%,79.8%,44.3%,160%,65.7%,70.8%,87.6%,–,69.2%
O=C(/C=C/c1ccccc1)c1cccc(O)c1,108%,98.6%,98.8%,76.2%,108%,106%,91.5%,105%,77.8%,85.2%
O=C(COc1ccc(/C=C2\C(=O)Nc3cc(Cl)ccc32)cc1)Nc1ccc(Cl)cc1,95.6%,78.2%,78.9%,46.5%,127%,57.8%,55.4%,102%,–,50.1%
Cc1ccc2c(n1)C(=O)C(Cl)=C(Nc1cc(C(F)(F)F)cc(C(F)(F)F)c1)C2=O,74.5%,78%,92.1%,9.71% (active),106%,-64.9% (active),81.4%,80.4%,–,9.31% (active)
COc1ccc(-c2c(C(N)=O)c(N)n(Cc3nc4ccccc4[nH]3)c(=O)c2C#N)c(OC)c1,99.2%,95.4%,101%,68%,150%,96.2%,78.9%,102%,–,102%
COc1ccc(C(=NNS(=O)(=O)c2ccc(C)cc2)c2ccccc2)cc1OC,101%,95.4%,98.9%,77.4%,96.6%,98%,80.7%,98.3%,102%,98.3%
O=S1SC(c2ccccc2)=NN1c1cc(F)cc(F)c1 (configuration not stated),68.1%,38%,33.1%,22.7%,85.8%,51.5%,52.4%,12.7%,–,17.5%
C#CCOc1ccccc1C(OC(=O)c1ccccc1)C(=O)NC(C)(C)C(C)(C)C (configuration not stated),90.6%,75.3%,95.7%,62.7%,101%,97.2%,63.5%,120%,–,40.6%
CCCCSC1=C(Cl)CN(c2ccc(Cl)cc2)C1=O,103%,101%,104%,91.1%,140%,104%,93.9%,101%,89.9%,86.2%
CC1=C(C)C(=O)C(Nc2cccc(C(=O)OC(C)(C)C)c2)=C(Cl)C1=O,95.8%,90.2%,84.1%,86.5%,116%,79.6%,76.1%,59.8%,–,45.3%
COc1ccc(-c2cc(-c3ccc(N4CCOCC4)cc3)n3c(n2)nc2ccccc23)cc1OC,97.8%,88.3%,78.6%,39.2%,98.8%,93.6%,50.6%,63%,–,51.4%
CCOC(=O)c1c(NC(=O)c2ccc(C(F)(F)F)cc2)sc2c3c(ccc12)OCN(C)C3,72.8%,79.5%,48.1%,70.9%,-15.7% (active),-14.5% (active),-23.9% (active),89.1%,–,-8.7% (active)
O=C(Nc1ccc(N=Cc2c(O)[nH]c3ccccc23)cc1)Nc1ccc(S(=O)(=O)Nc2ncccn2)cc1,111%,98.1%,98.8%,81.7%,108%,104%,94.8%,114%,109%,121%
CCN(CC)CCOc1ccc(C(=C(c2ccccc2)C2CCCC2)c2ccc(OCCN(CC)CC)cc2)cc1,6.57% (active),48.4%,6.33% (active),86.5%,74.3%,95.3%,94.2%,96.5%,8.31% (active),0.859% (active)
CC1=C(C)C(=O)C(Nc2ccc3c(c2)OCO3)=C(Br)C1=O,114%,76.3%,102%,88.1%,150%,100%,95.6%,95.2%,11.6%,-10.2% (active)
O=C(CN1CCN(c2cc(=O)[nH]c3ccc(F)cc23)CC1)N(c1ccccc1)c1ccccc1,106%,96.8%,97.1%,90.3%,98.7%,105%,95.1%,83.7%,–,99.5%
O=C(CCCCCC/C=C\c1csc(Br)n1)NO,101%,94%,98.2%,60.6%,59.4%,82.8%,78.7%,87.1%,–,63.7%
CCOC(=O)c1c(NCC(=O)Nc2cccc([N+](=O)[O-])c2)sc(C(C)=O)c1C,-15% (active),0.605% (active),12.6%,-12.7% (active),-22.6% (active),-13.5% (active),-30.8% (active),-75.3% (active),–,3.1% (active)
CC(=O)Nc1ccccc1-c1nc2ccccc2s1,104%,96.1%,92.5%,89.1%,97.7%,102%,95.4%,84.4%,–,104%
COc1cccc(N2CCN(C3=C(Cl)C(=O)c4ncccc4C3=O)CC2)c1,98.4%,102%,95.8%,38%,126%,-23.8% (active),57.8%,104%,–,18.2%
Cc1nc(/N=C(N)/N=C(\N)c2cccc(Br)c2)sc1C,64%,60.2%,47.3%,52.5%,83.3%,49.9%,48.6%,43.5%,–,39.7%
Cc1ccc(C)c(NC2=C(Cl)C(=O)c3nc(C)ccc3C2=O)c1,-36.2% (active),1.21% (active),-81.7% (active),-81.4% (active),147%,-96.3% (active),57%,83.8%,–,-11% (active)
